From PubChem BioAssay (NCATS)
Inconclusive results are not listed. Where a call stands in place of a potency, no number is given. Active and inactive are the calls of the source. Calls come from the whole dose curve; as a rule, active = well fitted inhibition curve with a large enough effect; inconclusive = small, poorly fitted or top-dose-only effect; inactive = flat fitted curve, though single readings scatter.

test system: Dd2; experiment: qHTS profiling for inhibitors of Plasmodium falciparum proliferation (AID 504749); note: nearly all actives have a fitted effect of over 60% in size; details: P. falciparum in erythrocytes, SYBR Green DNA, 72 h; series mostly up to 28.7 µM
Method in brief: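 Parasite proliferation within erythrocytes, 72 h exposure. Endpoint: SYBR Green I fluorescence after overnight lysis at room temperature. Controls: 0.29 uM artemisinin, DMSO.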
Potency is the fitted concentration of half-maximal effect.

Compound | Potency
O=[N+]([O-])c1ccccc1 | inactive
O=C1CC[C@@]2(O)C3Cc4ccc(O)c5c4C2(CCN3CC2CC2)[C@H]1O5 (stereo partly specified) | inactive
O=C/C=C/c1ccccc1 | inactive
CCNC(C)Cc1cccc(C(F)(F)F)c1 (stereo unspecified) | inactive
CCOP(=O)(OCC)O/C(=C/Cl)c1ccc(Cl)cc1Cl | inactive
CCN(CC)C(=O)/C(Cl)=C(\C)OP(=O)(OC)OC | inactive
c1ccc(C2(N3CCCC3)CCCCC2)cc1 | 12.6 µM (active)
[Cl-].[Cl-].[Hg+2] | 12.6 µM (active)
CCC1(CC)C(=O)NC(=O)N(C)C1=O | inactive
c1cc2c(c(NC3=NCCN3)c1)CCCC2 | inactive
CCC1C(C)=NN=C(c2ccc(OC)c(OC)c2)c2cc(OC)c(OC)cc21 (stereo unspecified) | inactive
N#CC(C#N)=Cc1cc(O)c(O)c(O)c1 | 6.31 µM (active)
C=CCC1(C(C)CCC)C(=O)N=C(S)NC1=O (stereo unspecified) | inactive
F/C(COc1ccc2c(c1)[nH]c1ccccc12)=C1/CN2CCC1CC2 | 5.62 µM (active)
Oc1cccc[c]1[Hg][Cl] | 2.51 µM (active)
C[C@H]1CCC[C@H](O)CCCCCc2cc(O)cc(O)c2C(=O)O1 | inactive

Compound | Potency
ClC1C(Cl)C(Cl)C(Cl)C(Cl)C1Cl (stereo unspecified) | inactive
CCC1(c2ccccc2)C(=O)NC(=O)N(C)C1=O (stereo unspecified) | inactive
CCCCCCCCCC(=O)O[C@H]1CC[C@H]2[C@@H]3CCC4=CC(=O)CC[C@]4(C)[C@H]3CC[C@]12C | inactive
CCC1(c2ccccc2)C(=O)NC(=O)N(C(=O)c2ccccc2)C1=O (stereo unspecified) | inactive
COc1ccc2c(c1OC)C(=O)OC2C1c2cc3c(cc2CCN1C)OCO3 (stereo unspecified) | inactive
C=CCN=C=S | inactive
CCOc1ccc2c3c1O[C@H]1[C@@H](O)C=C[C@H]4[C@@H](C2)N(C)CC[C@@]341 | inactive
Cc1sc2ccccc2c1CC1=NCCN1 | inactive
O=C1CN=C(c2ccccc2)c2cc(Cl)ccc2N1CC1CC1 | inactive
CC(C)Nc1ccc(Nc2ccccc2)cc1 | 10 µM (active)
CC12NC(Cc3ccccc31)c1ccccc12 (stereo unspecified) | 11.2 µM (active)
c1ccc2cc(CC3=NCCN3)ccc2c1 | inactive
CCCN1CCCC2Cc3[nH]ncc3CC21 (stereo unspecified) | inactive
Oc1cc(Cl)c(Cl)cc1Cl | inactive
CN1CCCC(=C(c2cccs2)c2cccs2)C1 | 11.2 µM (active)
